TDP1 inh – inhibitors of human tyrosyl-DNA phosphodiesterase TDP1 | AID 485290 | Q9NUW8 | recombinant TDP1, AlphaScreen DNA substrate cleavage | actives 0.28% (n = 350,000) | Potency, µM (doses to about 130 µM), for the others: at the highest dose activity change, negative = inhibition, actives largely listed as inhibitors; further: nearly all actives have a fitted effect of over 40% in size
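Recombinant E. coli-expressed Tdp1 (1 nM) preincubated with compound 15 min at RT, then 5'-biotin/3'-phosphotyrosine-FITC DNA substrate (15 nM) added for 5 min. AlphaScreen beads (10 ug/ml) added, 10 min RT; tyrosine-FITC cleavage read as signal loss.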
TDP1 cell CPT – growth inhibition of DT40 Tdp1-/-;hTDP1 cells with camptothecin (screen for TDP1 inhibitors). Potency, µM (series often up to 46.2 µM), inactives show top-dose activity change, negative = growth inhibition, actives largely listed as inhibitors. chicken DT40 Tdp1-/-;hTDP1 cells + 20 nM CPT, ATP luminescence, 48 h. actives 12% (n = 420,000); further: nearly all actives have a fitted effect of over 55% in size
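Chicken DT40 Tdp1-/- cells complemented with human TDP1, 400 cells/well, exposed to compounds plus 20 nM camptothecin for at least 48 h at 37 C; viability read as ATP content by CellTiter-Glo luminescence.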
Gal4-VP16 FLuc – Gal4-VP16 reporter inhibition counter-screen; Drosophila S2 Gal4-VP16 UAS-luciferase, luminescence, 20 h; Potency, µM (series often up to 53.6 µM), without a hit: at the highest dose activity, negative = inhibition, actives largely listed as inhibitors; actives 3.5% (n = 310,000); AID 2546;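 further: Gal4-VP16 expression switched on by copper sulfate through the metallothionein promoter; nearly all actives have a fitted effect of over 50% in size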
RORg inh – inhibitors of mouse ROR gamma transcriptional activity. Drosophila S2 Gal4-RORgamma UAS-luciferase reporter, 20 h. AID 2551. Potency, µM (titrated, usually from 53.6 µM), for the others: top-dose activity change, negative = inhibition, actives largely listed as inhibitors. actives 5.4% (n = 310,000); further: nearly all actives have a fitted effect of over 60% in size
Target sequence (P51450 whole entry, looked up, the tested form may be a part): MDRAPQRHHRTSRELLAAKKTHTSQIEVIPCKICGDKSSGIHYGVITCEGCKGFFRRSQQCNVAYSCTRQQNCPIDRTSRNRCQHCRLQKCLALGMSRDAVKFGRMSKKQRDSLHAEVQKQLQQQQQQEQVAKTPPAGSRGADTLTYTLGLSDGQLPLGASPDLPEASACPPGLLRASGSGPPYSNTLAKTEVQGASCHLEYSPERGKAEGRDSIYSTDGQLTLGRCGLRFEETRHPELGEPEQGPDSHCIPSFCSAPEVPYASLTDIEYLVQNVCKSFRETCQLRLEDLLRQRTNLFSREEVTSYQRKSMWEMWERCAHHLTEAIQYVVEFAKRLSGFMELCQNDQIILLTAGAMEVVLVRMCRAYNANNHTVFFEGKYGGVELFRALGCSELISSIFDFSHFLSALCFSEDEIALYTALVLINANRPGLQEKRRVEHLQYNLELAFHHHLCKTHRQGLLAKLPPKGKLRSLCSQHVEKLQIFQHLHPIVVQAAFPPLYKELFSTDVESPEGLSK
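A Gal4/UAS one-hybrid system in insect cells: metallothionein-promoter Gal4–ROR gamma fusion plus Photinus luciferase reporter. Copper sulfate 700 uM final, 20 hr ambient incubation, luminescent detection after 10 min with reagent.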
DT40 TDP1 no CPT – qHTS for Inhibitors of human tyrosyl-DNA phosphodiesterase 1 (TDP1): qHTS in cells in absence of CPT | DT40 Tdp1-/- hTDP1 cells, no CPT, ATP luminescence, 48 h | Potency, µM (highest dose often 46.2 µM), without a hit: at the top dose activity change, negative = growth inhibition, actives largely listed as inhibitors | actives 15% (n = 420,000); further: nearly all actives have a fitted effect of over 55% in size
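Compound effects on proliferation are scored in DT40 Tdp1-/-;hTDP1 cells in the absence of CPT. ATP levels (CellTiter-Glo luminescence) are recorded after a ≥48 hr, 37 °C incubation.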
Starred values were filed as active, the others as inactive; u = inconclusive; x = no result given; [ ] = dose if it differs, or a comment. Hits are enriched below; roughly 19% of the tested compounds scored in any of these assays. The call rests on the fitted dose curve; in most records, active means well fitted curve in the direction sought with a large enough effect; inconclusive means small, poorly fitted or top-dose-only effect, or another doubt; inactive means no such curve, though single readings can be large; an effect the other way counts as inactive or inconclusive. On the % scale 0 is the no-effect control and ±100 the full control effect; potency means the concentration at half of the fitted maximal effect.

SMILES	TDP1 inh	TDP1 cell CPT	Gal4-VP16 FLuc	RORg inh	DT40 TDP1 no CPT
O=C(NCc1ccccn1)c1ccc2c(=O)n3nc(Nc4ccccc4)sc3nc2c1	-21%	u	7%	11%	0%
CC(N)c1csc(Nc2ccc(C(=O)NCCO)cc2)n1 (centres undefined)	x	-2%	x	x	-10%
CCOc1ccccc1-c1nc(-c2cc3ccc(C)cc3[nH]c2=O)no1	-2%	26µM*	23%	u	u
Cc1ccc(CCNc2ccc3ccccc3c2)cn1	x	-21%	x	x	-24%
CCOC(=O)c1ccc(NC(=O)Cc2coc3cc4c(cc23)CCC4)cc1	3%	u	-15%	u	u
CCCN(c1ccc(C(C)C)cc1)S(=O)(=O)c1ccc2c(c1)n(C)c(=O)c(=O)n2C	2%	5%	x	x	-5%
COc1ccc(CNC(=O)Cn2cnc3c(SC)nc(N)nc32)cc1	0%	u	x	x	-29%
O=C(Nc1ccc(Br)cc1)c1cc(Br)c(Br)s1	-2%	u	1%	u	19µM*
CN(C)S(=O)(=O)c1cccc(NC(=O)c2ccc3nccnc3c2)c1	-3%	13µM*	-5%	u	23µM*
CCOC(=O)c1cccc(Nc2ncnc3ccc(C)cc23)c1	2%	15µM*	-1%	u	21µM*
C/C=C/c1ccc(OCCCCNCc2ccco2)c(OC)c1	-5%	26µM*	-19%	7%	u
CCCc1cc(C(=O)NCCc2ccccc2)no1	-7%	-15%	-30%	-43%	-5%
CCOc1ccccc1N1CN(CC)CNC1=S	-1%	3%	-2%	u	-2%
O=C(OCn1ncc(Br)c(Br)c1=O)c1ccc(F)cc1	2%	1µM*	0.63µM*	u	1µM*
COC(=O)c1c(NC(=O)COc2ccc(Cl)cc2C)sc2c1CCCCC2	-7%[12.3 µM]	-23%	x	x	-8%
CCc1ccc(-c2nc(CS(=O)CC(=O)NCc3ccc4c(c3)OCO4)c(C)o2)cc1 (centres undefined)	6%	-26%	12%	-44%	-28%
CC1=C(C(=O)OC(C)C)C(C)C(C(=O)OC(C)C)=C(C)N1	-3%	11µM*	-7%	7%	u
CN(C[C@@H](Cc1cccc2ccccc12)N(C[C@H](Cc1ccccc1)N(CCc1ccccc1)N=O)N=O)N=O	4%	u	3%	21%	-24%
COc1ccc(/C=C2\SC(=S)NC2=O)cc1OS(=O)(=O)c1ccc(NC(C)=O)cc1	8%	u	-3%	-20%	u
N#Cc1ccc(C(=O)Nc2nc3ccccc3[nH]2)cc1	-10%	4%	7.1µM*	3.5µM*	u
COc1cc(NC(=O)C2CCN(c3nc4ccccc4nc3C(F)(F)F)CC2)cc(OC)c1	-3%	16µM*	x	x	26µM*
COc1cc(C(=S)N2CCC(C)CC2)ccc1O	-4%	-21%	u	-17%	-1%
O=C(Nc1ccc(N2CCCCC2)c(S(=O)(=O)Nc2ccccc2Cl)c1)c1cccnc1	3%	-28%	x	x	u
Cc1ccccc1NC(=O)Oc1cccc(OC(=O)c2ccccc2)c1	x	-17%	2%	7%	0%
COCCNC(=O)c1ccc2c(=O)n(CCc3ccccc3)c(SCC(=O)CC(=O)OC)nc2c1	0%	u	x	x	21µM*
SMILES	TDP1 inh	TDP1 cell CPT	Gal4-VP16 FLuc	RORg inh	DT40 TDP1 no CPT
OC(CNCC1(N2CCCCC2)CCCCC1)COc1ccc(Cl)cc1Cl (centres undefined)	-2%	u	8%	3%	15µM*
CCSc1nnc([C@H](Cc2ccccc2)NC(=O)OC(C)(C)C)o1	1%	-4%	16%	12%	-3%
Cc1ccc(NC(=O)c2oc3ccc(S(=O)(=O)N(C)C4CCCCC4)cc3c2C)c(C)c1	-5%	u	x	x	15µM*
COc1ccc(C(CCNCc2ccc(N(C)C)cc2)C(C)C)cc1 (centres undefined)	11%	7.3µM*	u	u	7.3µM*
Cc1ccccc1-c1nnc(SCC(=O)N2CCCCC2)o1	-2%[12.3 µM]	-29%	x	x	u
CCOc1ccc(NS(=O)(=O)c2ccc(C(=O)NCC(c3ccc(OC)cc3)N3CCCC3)cc2)cc1 (centres undefined)	2%	u	x	x	13µM*
Cc1ccc(C(=O)N/C(=C\c2ccc(Cl)cc2)C(=O)NC2CCCCC2)cc1	-2%[12.3 µM]	u	x	x	18µM*
O=C1c2ccncc2C(=O)N1CO	2%	-29%	-8%	-15%	-13%
C[C@H](NC(=O)c1nc[nH]c1C(=O)N1CCN(C(=O)OC(C)(C)C)CC1)C(=O)OC(C)(C)C	-1%	7%	x	x	-9%
CCOc1ccc(CCN2C(=S)N([C@@H](Cc3ccccc3)CN3CCCC3CN3C(=S)NC[C@@H]3Cc3ccccc3)C[C@@H]2Cc2ccc(O)cc2)cc1 (some centres undefined)	x	21µM*	x	x	23µM*
Cc1ccc(C)c(OCc2cc(C(=O)N3CCOCC3)no2)c1	4%	7%	u	6%	4%
FC(F)(F)c1cccc(Cn2cnc(NC(=S)NCCc3ccccc3)n2)c1	0%	u	4%	u	u
Cc1ccc(C)n1CCN1CCN(CC(=O)Nc2ccc(S(N)(=O)=O)cc2)CC1	-1%	-23%	-7%	10%	u
COCCN=c1scc(-c2cc(OC)c(OC)c(OC)c2)n1/N=C/c1c(C)[nH]c2ccccc12	8%	u	-3%	18%	18µM*
COc1ccccc1NC(=O)CN1C(=O)CCS(=O)(=O)c2ccccc21	0%	-1%	-5%	-39%	-2%
CCCN(CC(=O)Nc1cc(Cl)ccc1Cl)C(=O)/C=C/c1cc(OC)ccc1OC	-7%	u	x	x	u
CCOc1ccc(CCN2C(=S)N([C@@H](Cc3ccc(O)cc3)CN3CCC[C@@H]3CN3C(=S)NC[C@@H]3CC(C)C)C[C@@H]2Cc2ccccc2)cc1	x	4.6µM*	x	x	5.2µM*
COc1ccc(Cn2c(SCc3ccc(C(=O)NC4CCCCC4)cc3)nc3ccncc32)cc1	4%	u	x	x	16µM*
Cc1cc(S(=O)(=O)NCc2ccccc2)ccc1OCC(=O)Nc1cccc([N+](=O)[O-])c1	u	18µM*	11µM*	34%	21µM*
Cc1onc(-c2ccccc2)c1C(=O)N/N=C/c1cccc(O)c1	-5%	-17%	-10%	2%	u
CCc1cccc(C)c1Nc1c(-c2ccc(N3CCOCC3)cc2)nc2ncccn12	8%	23µM*	x	x	23µM*

Screens deposited in PubChem BioAssay by National Center for Advancing Translational Sciences (NCATS).
